Test results taken from PubChem BioAssay (NCATS).
Where “and” joins values, the source holds several entries; their conditions need not be identical. Identical values can stand only once. Records with an inconclusive call do not appear. Calls of active or inactive are those of the source. The call rests on the fitted dose curve; in most records, active means well fitted inhibition curve with a large enough effect; inconclusive means small, poorly fitted or top-dose-only effect; inactive means flat fitted curve, though single readings scatter.

Experiments:
[1] = tested on: P94_40; assay: qHTS profiling for inhibitors of Plasmodium falciparum proliferation (AID 504749); further: potency means the concentration at half of the fitted maximal effect; details: P. falciparum in erythrocytes, SYBR Green DNA, 72 h; series mostly up to 28.7 µM
Outline: (§1)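 P. falciparum-infected erythrocytes (0.3% parasitemia, 2.5% hematocrit) incubated with compound 72 h at 37 C, 5% CO2. Parasite DNA detected by SYBR Green after lysis, overnight at room temperature; normalised to 0.29 uM artemisinin and DMSO.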

[2] = tested on: PAD; assay: as above; details: P. falciparum in erythrocytes, SYBR Green DNA, 72 h; series mostly up to 28.7 µM
Outline: as §1

[3] = tested on: PC15; assay: as above; details: P. falciparum in erythrocytes, SYBR Green DNA, 72 h; series mostly up to 28.7 µM
Outline: as §1

[4] = tested on: PC26; assay: as above; details: P. falciparum in erythrocytes, SYBR Green DNA, 72 h; series mostly up to 28.7 µM
Outline: as §1

[5] = tested on: PC49; assay: as above; details: P. falciparum in erythrocytes, SYBR Green DNA, 72 h; series mostly up to 28.7 µM
Outline: as §1

[6] = tested on: SC27B; assay: as above; details: P. falciparum in erythrocytes, SYBR Green DNA, 72 h; series mostly up to 28.7 µM
Outline: as §1

[7] = tested on: TAB109; assay: as above; details: P. falciparum in erythrocytes, SYBR Green DNA, 72 h; series mostly up to 28.7 µM
Outline: as §1

[8] = tested on: TAB113; assay: as above; details: P. falciparum in erythrocytes, SYBR Green DNA, 72 h; series mostly up to 28.7 µM
Outline: as §1

[9] = tested on: TAB165; assay: as above; details: P. falciparum in erythrocytes, SYBR Green DNA, 72 h; series mostly up to 28.7 µM
Outline: as §1

[10] = tested on: W2; assay: as above; details: P. falciparum in erythrocytes, SYBR Green DNA, 72 h; series mostly up to 28.7 µM
Outline: as §1

[11] = tested on: CRL-7250; assay: Cytotoxic Profiling of Annotated Libraries Using Quantitative High-Throughput Screening (AID 1296008); details: Five cell lines viability, CellTiter-Glo ATP luminescence, 48-72 h; max response: stronger effect = lower value; on max response: on the % scale 0 is the no-effect control and ±100 the full control effect
Outline: (§2)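 Cells exposed to compounds for 48 or 72 hr at 37 degrees Celsius. Viability read as ATP-coupled luminescence with CellTiter-Glo after 10 min at room temperature.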

[12] = tested on: HEK293; assay: as above; details: Five cell lines viability, CellTiter-Glo ATP luminescence, 48-72 h; max response: stronger effect = lower value
Outline: as §2

[13] = tested on: HaCat; assay: as above; details: Five cell lines viability, CellTiter-Glo ATP luminescence, 48-72 h; max response: stronger effect = lower value
Outline: as §2

[14] = tested on: KB-3-1; assay: as above; details: Five cell lines viability, CellTiter-Glo ATP luminescence, 48-72 h; max response: stronger effect = lower value
Outline: as §2

[15] = tested on: NIH3T3; assay: as above; details: Five cell lines viability, CellTiter-Glo ATP luminescence, 48-72 h; max response: stronger effect = lower value
Outline: as §2

[16] = tested on: HACAT; assay: qHTS assay to identify novel small-molecules to repurpose for Merkel cell carcinoma treatment (AID 1296009); details: MCC and control cell lines, CellTiter-Glo viability, 72 h; at 44.8 µM (top of the series) unless noted; further: potency means the concentration at half of the fitted maximal effect
Outline: (§3)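 Cells were treated for 72 hr at 37 degree celsius with compounds in 8- or 11-point dose response. Viability was read by CellTiter-Glo luminescence, normalized to no-cell (cytotoxicity) and DMSO controls.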

[17] = tested on: MCC-13; assay: as above; details: MCC and control cell lines, CellTiter-Glo viability, 72 h; series mostly up to 46 µM
Outline: as §3

[18] = tested on: MCC-26; assay: as above; details: MCC and control cell lines, CellTiter-Glo viability, 72 h; series mostly up to 46 µM
Outline: as §3

[19] = tested on: MKL-1; assay: as above; details: MCC and control cell lines, CellTiter-Glo viability, 72 h; series mostly up to 46 µM
Outline: as §3

[20] = tested on: HEK293T; assay: as above; details: MCC and control cell lines, CellTiter-Glo viability, 72 h; at 44.8 µM (top of the series) unless noted
Outline: as §3
Further: nearly all actives have a fitted effect of over 60% in size.

CCCN1CCCC[C@H]1C(=O)Nc1c(C)cccc1C
inactive: Potency [1] | Potency [2] | Potency [3] | Potency [4] | Potency [5] | Potency [6] | Potency [7] | Potency [8] | Potency [9] | max response [11] -6.22% | max response [12] -0.54% | outcome [13] | max response [14] -10% | max response [15] -2.9% | outcome [16] | Potency [17] | Potency [18] | Potency [19]
active: Potency [10] 4.78 µM

Cc1onc(-c2c(Cl)cccc2Cl)c1C(=O)N[C@@H]1C(=O)N2[C@@H]1SC(C)(C)[C@@H]2C(=O)O
inactive: max response [11] -3.36% and -1.59% | max response [12] -5.63% | outcome [12] | max response [13] -4.29% | max response [14] -7.64% and 7.08% | max response [15] -14.9% and -2.17% | outcome [20] | Potency [17] | Potency [18] | Potency [19]

CC1(C)O[C@@H]2[C@@H](CO[C@@]3(COS(N)(=O)=O)OC(C)(C)O[C@@H]23)O1
inactive: max response [11] -9.34% | outcome [12] | outcome [13] | max response [14] 12.1% | max response [15] -0.846% | outcome [16] | outcome [20] | Potency [17] | Potency [18] | Potency [19]

Oc1ccc(O)cc1
inactive: Potency [2] | Potency [3] | Potency [5] | Potency [6] | Potency [7] | outcome [11] | max response [12] -16.2% | outcome [13] | max response [14] -4.96% | max response [15] -10.8% | outcome [16] | Potency [17] | Potency [18]
active: Potency [10] 12 µM | Potency [19] 5.31 µM

CCOc1ccc(NC(=O)CC(C)O)cc1 (stereo not drawn)
inactive: Potency [1] | Potency [2] | Potency [3] | Potency [4] | Potency [5] | Potency [6] | Potency [7] | Potency [8] | Potency [9] | max response [11] -0.463% | max response [12] 2.44% | max response [13] -5.23% | max response [14] -22.8% | max response [15] 4.45% | Potency [17] | Potency [18] | Potency [19]

CC(C)COC(=O)c1ccc(N)cc1
inactive: Potency [2] | Potency [3] | Potency [4] | Potency [5] | Potency [6] | Potency [8] | Potency [9] | Potency [10] | max response [11] 2.7% | max response [12] -1.38% | outcome [13] | max response [14] 12.1% | max response [15] 3.91% | outcome [16] | Potency [17] | Potency [18] | Potency [19]
